High-throughput results as filed in PubChem BioAssay.
GRK2 inh – blocks RNA aptamer binding to human GRK2; inhibition of aptamer binding, % at 10 µM; AID 488847; P25098; hit rate 0.59% among 330,000; bead flow cytometry, FAM-aptamer displacement from GRK2;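 active means inhibition of aptamer binding above 40%, roughly 3 SD of noise, on plates passing a quality check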;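 further: median bead fluorescence of bound FAM aptamer so fluorescent compounds give negative values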
GASC-1 inh – blocks human GASC-1 demethylase activity; GST-JMJD2C(1-420) H3K9me3 demethylation, DELFIA europium; inhibition, % at 2.35 µM; hit rate 0.069% among 330,000;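 active means more than half of a compound's replicate wells show inhibition beyond 50%, single wells judged on their own value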;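 further: signal counts dimethyl H3K9 product captured on neutravidin plate; 0% = median of DMSO wells and 100% = 0.3 times that DMSO median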
Pemphigus Ab inh – inhibitors of pemphigus antibody binding to human desmoglein-3 | DSG3-coupled beads, scFv-anti-DSG3-GFP binding, flow cytometry; hits give low values | binding (percent of control), % at 10 µM | hit rate 0.48% among 310,000;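 active means binding more than 3 SD below its plate's average and above zero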;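 further: hits lower antibody fragment binding to DSG3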
PREPL inh – human PREPL enzyme inhibition | recombinant PREPL, fluorescence polarization activity-based probe | inhibition, % at 5.96 µM | hit rate 0.68% among 320,000; in the data active means inhibition above about 43%;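 further: 0% = enzyme with DMSO and 100% = wells lacking enzyme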
Target sequence (Q4J6C6 whole entry, looked up): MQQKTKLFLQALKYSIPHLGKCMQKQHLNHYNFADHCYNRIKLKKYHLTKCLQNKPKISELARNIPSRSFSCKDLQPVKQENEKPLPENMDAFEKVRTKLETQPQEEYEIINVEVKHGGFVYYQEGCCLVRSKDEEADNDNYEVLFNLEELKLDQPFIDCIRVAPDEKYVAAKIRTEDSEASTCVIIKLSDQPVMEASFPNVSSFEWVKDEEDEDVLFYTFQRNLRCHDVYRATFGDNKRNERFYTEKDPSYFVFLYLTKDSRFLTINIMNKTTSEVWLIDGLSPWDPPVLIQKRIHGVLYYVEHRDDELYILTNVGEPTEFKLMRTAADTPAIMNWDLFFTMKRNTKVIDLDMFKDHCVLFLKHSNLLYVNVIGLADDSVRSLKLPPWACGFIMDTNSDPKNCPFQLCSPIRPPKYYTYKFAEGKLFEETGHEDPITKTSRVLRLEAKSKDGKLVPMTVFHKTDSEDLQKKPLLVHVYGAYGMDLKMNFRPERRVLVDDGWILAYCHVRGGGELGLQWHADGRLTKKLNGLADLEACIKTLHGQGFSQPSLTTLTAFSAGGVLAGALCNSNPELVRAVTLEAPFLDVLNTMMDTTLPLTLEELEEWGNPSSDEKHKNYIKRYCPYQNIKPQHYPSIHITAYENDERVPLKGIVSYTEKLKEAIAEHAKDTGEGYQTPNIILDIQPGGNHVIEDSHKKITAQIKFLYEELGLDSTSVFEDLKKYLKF
VLA-4 inh – inhibition in a human VLA-4 binding assay; inhibition, % (about 7 µM as worked out from the volumes in the protocol); P13612; hit rate 0.2% among 330,000; VLA-4 expressing cells, ligand binding flow cytometry; in the data active means inhibition above about 50%
GRK2 CP1 – confirmation of human GRK2 inhibitors displacing RNA aptamer | shares compounds with GRK2 inh | bead-bound GRK2, FAM-aptamer displacement, flow cytometry | aptamer displacement, % at 10 µM | hit rate 4% among 2,000 | AID 504451;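 active means aptamer displacement above 40%, near three times the noise of non-fluorescent compounds, on plates passing quality checks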;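 further: negative values mostly reflect intrinsic compound fluorescence rather than true enhancement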
Aptamer quench SP – counter-screen for GRK2 aptamer inhibitors: fluorescent aptamer quenchers; shares compounds with GRK2 inh; fluorescence response (% of DMSO), % at 10 µM; AID 504580; 2,000 tested, under 10 active; Carboxyfluorescein RNA aptamer on beads, flow cytometry quenching; hits give low values;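 active means compounds that quench the bead-bound fluorescent RNA probe, cutting fluorescence to under half of the solvent control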;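 further: counterscreen run without GRK2 so only probe quenching by compound is measured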
GRK2 CP2 – human GRK2 inhibition confirmation, cherry pick 2. shares compounds with GRK2 inh. bead-bound GRK2, FAM-aptamer displacement, flow cytometry. inhibition of aptamer binding, % at 10 µM. 360 tested, under 10 active. AID 504782;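 active means inhibition of aptamer binding above 40%, about triple the noise seen with nonglowing compounds, on plates passing quality control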;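 further: negative values mostly come from compounds that fluoresce themselves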
FAM quench SP – counter-screen for GRK2 binding hits: quenchers of fluorescent RNA aptamer. shares compounds with GRK2 inh. carboxyfluorescein RNA aptamer beads, flow cytometry quenching; hits give low values. fluorescence response vs DMSO, % at 10 µM. 360 tested, under 10 active;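 active means response vs DMSO under 50%, meaning signal dropped by over half, treated as fluorescence quencher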;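 further: labelled aptamer on streptavidin beads without GRK2 as a quench counter-screen; 100% = bead fluorescence of DMSO wells and lower means quenching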
Starred values were filed as active, the others as inactive; i = inactive; . = no result given. Only some compounds are listed: those with a hit (about 1.6% of all), similar ones and a draw of the others.

SMILES	GRK2 inh	GASC-1 inh	Pemphigus Ab inh	PREPL inh	VLA-4 inh	GRK2 CP1	Aptamer quench SP	others
Cc1[nH]c2ccc(C(=O)NCCCN3CCCCC3)cc2c1C	0.0	18.4	116.1	11.6	38.7	.	.
COc1ccc(Cl)cc1NC(=O)c1sc2nc(C)nc(N3CCOCC3)c2c1C	0.0	37.9	99.0	24.0	9.4	.	.
O=C(Nc1ccncc1)c1cccc2ccccc12	49.0*	1.5	.	-2.6	8.1	0.4	93.9
COC/C=C/C1=CC2=CC(=O)C(C)(OC(=O)c3cnc4ccccc4n3)C(=O)C2=CN1c1cccc(C#N)c1 (stereo not drawn)	0.0	-0.3	.	9.7	0.7	.	.
Cc1nn(C)c(C)c1C(C)NC(=O)c1cc(COc2cncc(Cl)c2)on1 (stereo not drawn)	83.0*	10.4	108.8	6.8	15.6	3.1	96.5
O=C(Nc1nccs1)C(c1ccccc1)N1CCCCC1 (stereo not drawn)	61.0*	-23.1	104.7	-1.0	-4.7	-4.6	98.4
COc1ccc(Cl)cc1C(=O)NNC(=S)NC(=O)c1cc(-c2ccccc2)nc2ccccc12	43.0*	-0.2	105.6	9.2	-2.4	-2.2	108.5
COCCNC(=O)C(c1ccc(C)o1)N(Cc1ccc(OC)cc1)C(=O)Cn1nnc2ccccc21 (stereo not drawn)	44.0*	4.0	96.3	15.1	-12.5	-4.4	91.2
Cc1cc(C)nc(NC(=O)Nc2ccc3c(c2)OCO3)c1	0.0	-2.6	80.5	7.6	-7.2	.	.
Cn1ccc2cc3c(cc21)CCN3C(=O)Nc1cccnc1	57.0*	.	82.5	31.6	19.7	-12.8	72.5
CC(C)c1ccc(-c2nc(N3CCCCC3)[nH]c(=O)c2C#N)cc1	0.0	5.1	102.5	8.5	-1.4	.	.
O=[N+]([O-])c1ccccc1/C=C/C=N/n1c(-c2cc(-c3ccccc3)n[nH]2)n[nH]c1=S	69.0*	4.5	.	9.0	2.3	11.3	99.1
CN1CCN(c2ccc(-c3cccc(NC(=O)COc4ccccc4)c3)nn2)CC1	0.0	-5.9	109.5	7.9	1.0	-11.3	95.8
CCOc1cc(C(=O)N/N=C/c2cn(-c3ccccc3)nc2-c2cc3ccccc3o2)cc(OCC)c1OCC	.	.	93.2	.	.	.	.
O=C(CSc1nc2ccccc2[nH]1)Nc1ccc2c(c1)OCCO2	0.0	-51.8	92.7	-7.5	18.1	.	.	GRK2 CP2=-48.5;FAM quench SP=100.0
CN1CCN(c2ccc(-c3cccc(NC(=O)COc4ccc(Cl)cc4)c3)nn2)CC1	0.0	-2.4	100.3	-12.5	-10.8	-13.3	99.8
O=C(CCc1n[nH]c(=O)[nH]c1=O)N/N=C/c1ccco1	44.0*	8.3	83.0	-1.2	7.7	25.0	96.0
Cc1ccc2c(c1)C(c1ccc(N3CCOCC3)cc1)=NNC(c1cccs1)=N2	100.0*	-5.9	100.5	6.0	-3.3	2.4	96.9
CCCn1c(N)cc(=O)n(CCC)c1=O	0.0	2.1	94.3	15.3	20.7	.	.
CC1CCN(C(=O)C(Cc2ccccc2)n2cccc2)CC1 (stereo not drawn)	56.0*	0.4	101.7	-0.6	-15.3	2.8	100.3
Cc1cccc(NC(=O)COC(=O)c2ccc(S(=O)(=O)N3CCCCCC3)cc2)c1	.	.	99.2	.	.	-2.2	99.1
CSc1cccc(NC(=O)CN(C)S(=O)(=O)c2ccc(C)cc2)c1	1.0	0.5	103.8	-25.8	-8.2	.	.
Nc1nonc1-n1nnc(C(=O)N/N=C/c2ccc(OCc3cccc(Cl)c3)cc2)c1CN1CCCCC1	6.0	-4.5	92.7	0.3	-1.0	.	.
COc1ccc(CC(=O)NCCN2CCOCC2)cc1	32.0	1.7	96.0	4.3	5.9	3.3	100.6
CSc1ccccc1C(=O)NCCCn1ccnc1	100.0*	0.2	110.6	-0.7	4.0	2.1	94.1
SMILES	GRK2 inh	GASC-1 inh	Pemphigus Ab inh	PREPL inh	VLA-4 inh	GRK2 CP1	Aptamer quench SP	others
O=C(NCc1ccco1)C1CCCN1C(=O)NCc1ccccc1 (stereo not drawn)	0.0	3.7	.	-5.0	13.2	1.1	97.3
CC(C)(C)OC(=O)N1CCCC(C(=O)Nc2ccc(C(=O)N3CCOCC3)cc2)C1 (stereo not drawn)	1.0	10.7	101.6	0.0	3.2	.	.
COC(=O)c1c(C)[nH]c(C(=O)C(C)OC(=O)C2CC(=O)N(c3ccc(C)cc3)C2)c1C (stereo not drawn)	0.0	-6.4	101.4	-7.1	-17.4	.	.
CCOc1cc(C2C3=C(CC(C)(C)CC3=O)N(CCOC)C3=C2C(=O)CC(C)(C)C3)ccc1O	0.0	3.6	95.4	-0.2	3.6	.	.
O=C(Nc1cccc(Cl)c1)c1cc(N=Nc2ccc([N+](=O)[O-])cc2Cl)ccc1O	46.0*	-9.5	102.2	6.6	-24.0	3.9	97.1
Cc1cccc(Cn2c(=O)oc3ccc(C)cc32)c1	68.0*	107.4	109.3	-15.1	-9.8	-2.3	98.4
CSc1ncccc1C(=O)OCC(=O)NCc1ccccc1	2.0	4.2	105.2	-2.9	3.9	.	.
COc1ccc(N2CCN(Cc3nc4ccccc4c(=O)[nH]3)CC2)cc1	3.0	2.2	81.2	11.9	6.4	.	.
